In PubChem BioAssay (EPA / NIEHS):
Active and inactive are the calls of the source. How the source made its calls: active means hit-call score of the fitted dose curve at least 0.9, where 1 is the maximum; inactive means score below 0.9.

Molecular target: Paired box protein Pax-6 (Homo sapiens) (UniProt P26367)
Experiment: ATG_Pax6_CIS: Attagene CIS-FACTORIAL HepG2 Assay for human Paired Box 6 (PAX6) (AID 2282956)
Conditions: HepG2 CIS-FACTORIAL PAX6 reporter transcription, RNA readout; actives raise or lower the signal
In short: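 HepG2 cells transiently transfected with cis-promoter-driven multiplexed reporter units sensing endogenous transcription factor activity; 24 h chemical exposure. Reporter mRNA quantified by RT-PCR, 6-FAM labelling, HpaI digestion and capillary electrophoresis; bidirectional fit versus DMSO baseline.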

Paired box protein Pax-6 (Homo sapiens), sequence (P26367 whole entry, looked up): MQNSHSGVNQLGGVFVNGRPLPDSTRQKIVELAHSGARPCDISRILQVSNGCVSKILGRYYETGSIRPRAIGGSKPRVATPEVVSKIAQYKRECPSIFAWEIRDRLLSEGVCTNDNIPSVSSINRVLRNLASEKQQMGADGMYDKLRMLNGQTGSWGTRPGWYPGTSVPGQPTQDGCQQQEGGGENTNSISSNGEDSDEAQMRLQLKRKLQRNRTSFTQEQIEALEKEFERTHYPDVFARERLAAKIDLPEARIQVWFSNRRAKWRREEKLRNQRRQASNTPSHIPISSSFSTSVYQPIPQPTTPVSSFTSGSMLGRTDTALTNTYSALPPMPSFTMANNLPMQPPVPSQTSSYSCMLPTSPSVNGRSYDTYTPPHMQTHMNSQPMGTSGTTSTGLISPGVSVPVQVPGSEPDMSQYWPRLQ

SMILES	outcome	AC50
CCOc1ccccc1OCC	inactive	–
c1ccc2[nH]ccc2c1	inactive	–
CC(=O)O[C@H](CC(=O)[O-])C[N+](C)(C)C	inactive	–
CCN(CC)c1ccc(C(=C2C=CC(=[N+](CC)CC)C=C2)c2ccc(S(=O)(=O)O)cc2S(=O)(=O)[O-])cc1	inactive	–
CCCCCCCCCCCCCOS(=O)(=O)O	inactive	–
[Ca+2]	inactive	–
c1cc(C(c2ccc(OCC3CO3)cc2)c2ccc(OCC3CO3)cc2)ccc1OCC1CO1 (stereo unspecified)	–	9.85 µM (active)
CCn1c2ccccc2c2cc(N)ccc21	inactive	–
C=C[C@@H](C)CCC=C(C)C	inactive	–
O=C(O)CN(CCN(CC(=O)O)CC(=O)O)CCN(CC(=O)O)CC(=O)O	inactive	–
COC(=O)OC	inactive	–
Cc1c(Cl)c(=O)oc2cc(O)ccc12	inactive	–
O=Cc1ccc(F)cc1	inactive	–
C=C(C)C(=O)O	inactive	–
CC(C)OP(=O)(CP(=O)(OC(C)C)OC(C)C)OC(C)C	inactive	–
CCCCOCCOCCOCCOCCO	inactive	–
COc1ccc(Nc2ccccc2)c(C)c1	inactive	–
CCCC(C)C=O (stereo unspecified)	inactive	–
CC(=O)Nc1ccccc1O	inactive	–

SMILES	outcome	AC50
COc1cc(C(C)(C)C)c(O)c(C(C)(C)C)c1	inactive	–
CCCC(=O)C(C)=O	inactive	–
O=C(O)c1cn(C2CC2)c2cc(N3CCNCC3)c(F)cc2c1=O	inactive	–
Cc1ccc2ccccc2n1	inactive	–
CC(C)=CCCC(C)=CCCC(C)=CCO	inactive	–
O=C(Nc1ccccc1)c1cc([N+](=O)[O-])ccc1Cl	–	32.8 µM (active)
N#Cc1ccccc1	inactive	–
C[C@H]1C[C@@H]2[C@H]([C@@H](O)C[C@@]3(C)[C@H]2CC[C@]3(O)C(=O)CO)[C@@]2(C)C=CC(=O)C=C12	inactive	–
COCCOCCOCCOCCOCCO	inactive	–
O=C(O)CCCCC1CCSS1 (stereo unspecified)	inactive	–
C#C[C@]1(O)CC[C@H]2[C@@H]3CCC4=Cc5oncc5C[C@]4(C)[C@H]3CC[C@@]21C	–	20.1 µM (active)
O=C(O)COCCN1CCN(C(c2ccccc2)c2ccc(Cl)cc2)CC1 (stereo unspecified)	inactive	–
CCCCN	inactive	–
COC(=O)Cc1cccc2ccccc12	inactive	–
O=Nc1ccc(Nc2ccccc2)cc1	–	33.4 µM (active)
CC(C)=CCC[C@](C)(O)[C@@H]1CC=C(C)CC1	inactive	–
CCN(CC)c1ccc2c(-c3ccccc3C(=O)O)c3ccc(=[N+](CC)CC)cc-3oc2c1	–	149 µM (active)
CC(=O)[O][Al][O]C(C)=O	inactive	–
Cc1cccc(Nc2ccccc2C(=O)O)c1C	inactive	–

Tested on: not listed separately
Experiment: ATG_PXRE_CIS: Attagene CIS-FACTORIAL HepG2 Assay for human Pregnane X Receptor Element (PXRE) (AID 2282957)
Conditions: HepG2 Attagene CIS-FACTORIAL PXRE reporter, mRNA; actives raise or lower the signal
In short: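 Cells: HepG2, transiently transfected reporter units under cis promoter control. Exposure: 24 h. Detection: reporter mRNA via RT-PCR/CE fluorescence; bidirectional fitting, DMSO-referenced.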

SMILES	AC50	outcome
CCOc1ccccc1OCC	24.9 µM (active)	–
c1ccc2[nH]ccc2c1	29.9 µM (active)	–
CC(=O)O[C@H](CC(=O)[O-])C[N+](C)(C)C	–	inactive
CCN(CC)c1ccc(C(=C2C=CC(=[N+](CC)CC)C=C2)c2ccc(S(=O)(=O)O)cc2S(=O)(=O)[O-])cc1	63.4 µM (active)	–
CCCCCCCCCCCCCOS(=O)(=O)O	–	inactive
[Ca+2]	–	inactive
c1cc(C(c2ccc(OCC3CO3)cc2)c2ccc(OCC3CO3)cc2)ccc1OCC1CO1 (stereo unspecified)	–	inactive
CCn1c2ccccc2c2cc(N)ccc21	3.35 µM (active)	–
C=C[C@@H](C)CCC=C(C)C	–	inactive
O=C(O)CN(CCN(CC(=O)O)CC(=O)O)CCN(CC(=O)O)CC(=O)O	–	inactive
COC(=O)OC	–	inactive
Cc1c(Cl)c(=O)oc2cc(O)ccc12	70.3 µM (active)	–
O=Cc1ccc(F)cc1	–	inactive
C=C(C)C(=O)O	–	inactive
CC(C)OP(=O)(CP(=O)(OC(C)C)OC(C)C)OC(C)C	7.59 µM (active)	–
CCCCOCCOCCOCCOCCO	27.5 µM (active)	–
COc1ccc(Nc2ccccc2)c(C)c1	26.9 µM (active)	–
CCCC(C)C=O (stereo unspecified)	–	inactive
CC(=O)Nc1ccccc1O	–	inactive

SMILES	AC50	outcome
COc1cc(C(C)(C)C)c(O)c(C(C)(C)C)c1	2.09 µM (active)	–
CCCC(=O)C(C)=O	16.2 µM (active)	–
O=C(O)c1cn(C2CC2)c2cc(N3CCNCC3)c(F)cc2c1=O	–	inactive
Cc1ccc2ccccc2n1	58.9 µM (active)	–
CC(C)=CCCC(C)=CCCC(C)=CCO	4.26 µM (active)	–
O=C(Nc1ccccc1)c1cc([N+](=O)[O-])ccc1Cl	2.97 µM (active)	–
N#Cc1ccccc1	–	inactive
C[C@H]1C[C@@H]2[C@H]([C@@H](O)C[C@@]3(C)[C@H]2CC[C@]3(O)C(=O)CO)[C@@]2(C)C=CC(=O)C=C12	62.9 µM (active)	–
COCCOCCOCCOCCOCCO	–	inactive
O=C(O)CCCCC1CCSS1 (stereo unspecified)	–	inactive
C#C[C@]1(O)CC[C@H]2[C@@H]3CCC4=Cc5oncc5C[C@]4(C)[C@H]3CC[C@@]21C	8.09 µM (active)	–
O=C(O)COCCN1CCN(C(c2ccccc2)c2ccc(Cl)cc2)CC1 (stereo unspecified)	–	inactive
CCCCN	–	inactive
COC(=O)Cc1cccc2ccccc12	42.8 µM (active)	–
O=Nc1ccc(Nc2ccccc2)cc1	22.6 µM (active)	–
CC(C)=CCC[C@](C)(O)[C@@H]1CC=C(C)CC1	11.1 µM (active)	–
CCN(CC)c1ccc2c(-c3ccccc3C(=O)O)c3ccc(=[N+](CC)CC)cc-3oc2c1	0.882 µM (active)	–
CC(=O)[O][Al][O]C(C)=O	6.49 µM (active)	–
Cc1cccc(Nc2ccccc2C(=O)O)c1C	14.1 µM (active)	–
